SW480 rereplic: inducers of DNA re-replication in SW480 colon cancer cells | 340,000 compounds, 1.8% hits | Potency, µM (highest dose often 46.1 µM), hits mostly activators | SW480 DNA re-replication, Hoechst DNA content imaging, 48 h; further: nearly all actives have a fitted effect of over 55% in size
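DNA re-replication was detected as more nuclei of elevated Hoechst intensity after 48 hr exposure to compound (23 nL pinned per well of 250 cells).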
TDP1 cell CPT: DT40-hTDP1 cell growth loss with CPT. chicken DT40 Tdp1-/-;hTDP1 cells + 20 nM CPT, ATP luminescence, 48 h. Potency, µM (doses to about 46.2 µM), actives largely listed as inhibitors. 420,000 compounds, 12% hits; further: nearly all actives have a fitted effect of over 55% in size
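Cell growth measured by CellTiter-Glo luminescence after a minimum 48 h, 37 C compound exposure with 20 nM CPT in Tdp1-knockout DT40 cells stably expressing hTDP1, seeded 400/well; qHTS titration format.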
BCR signal inh: inhibitors of chronic active B-cell receptor signaling; Potency, µM (titrated, usually from 46.1 µM), usual class: inhibitors; AID 493014; 340,000 compounds, 0.05% hits; ABC-DLBCL IkBa-CBG/CBR reporter, luminescence ratio, 4 h; active means well fitted inhibition curve with a large enough effect in the signal ratio, with a control signal flat, not every such curve was filed as active; inconclusive means small, poorly fitted or top-dose-only effect, or effect the other way, or a change in a side signal; the % refers to the signal ratio
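Doxycycline induced both beetle luciferases in TMD8 lymphoma cells; IKK-driven degradation limits the IkappaBalpha-fused green signal, while red luminescence normalises for cell number and nonspecific effects. Compounds tested up to 46 uM, 4 hrs.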
IL1B secr inh: inhibitors of inflammasome signaling (IL-1 beta secretion) | activity change, % at 57.5 µM | THP-1 LPS/ATP IL-1B secretion, AlphaLISA, 16 h; hits give low values | 360,000 compounds, 4.7% hits; in the data active means activity change below about -50%; inconclusive means mostly about -30% to -49%
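Secreted IL-1B measured by AlphaLISA bead assay after 16 h compound exposure of THP-1 cells; compounds (final up to 57.5 uM) added 1 h before LPS (250 ng/mL) and ATP (1.25 mM) stimulation; lower signal means less secretion.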
DT40 TDP1 no CPT: qHTS for Inhibitors of human tyrosyl-DNA phosphodiesterase 1 (TDP1): qHTS in cells in absence of CPT; DT40 Tdp1-/- hTDP1 cells, no CPT, ATP luminescence, 48 h; Potency, µM (doses to about 46.2 µM), actives largely listed as inhibitors; AID 686978, 2013; 420,000 compounds, 15% hits; further: nearly all actives have a fitted effect of over 55% in size
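No-CPT arm: Tdp1-/-;hTDP1 DT40 cells (400/well) plus compounds, incubated ≥48 hr at 37 °C. Readout CellTiter-Glo luminescence.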
MCF10A rerep: induces DNA re-replication in MCF 10a normal breast cells. MCF 10A DNA re-replication, Hoechst nuclear intensity, 48 h. Potency, µM (top dose mostly 46.1 µM), hits mostly activators. 350,000 compounds, 2.9% hits. AID 624296; further: nearly all actives have a fitted effect of over 50% in size
Hits are given with their value; [ ] = dose if it differs, or a comment. Most compounds without a hit are left out; they make up all but 19% or so of the library. Unless noted, the call rests on the fitted dose curve; in most records, active means well fitted curve in the direction sought with a large enough effect; inconclusive means small, poorly fitted or top-dose-only effect, or another doubt; inactive means no such curve, though single readings can be large; an effect the other way counts as inactive or inconclusive.

Results for O=C(COc1ccc(C(=O)c2ccccc2)cc1)NC1CCCCCC1 ?
SW480 rereplic: inactive; TDP1 cell CPT: 26µM; BCR signal inh: inactive; IL1B secr inh: inactive; DT40 TDP1 no CPT: 16µM; MCF10A rerep: inactive

How did COc1ccc(-n2c(SCc3ccccc3)nc3c([nH]c4ccccc43)c2=O)cc1 do in these assays?
TDP1 cell CPT: inconclusive; DT40 TDP1 no CPT: 23.1µM

How did Cc1nc(N2CCCCC2)sc1C(=O)c1cccc([N+](=O)[O-])c1 do in these assays?
SW480 rereplic: inactive; TDP1 cell CPT: inconclusive; BCR signal inh: inactive; IL1B secr inh: -103; DT40 TDP1 no CPT: inconclusive; MCF10A rerep: inactive

How did CC1CCCC(C)N1C(=O)c1ccccc1Nc1ccc(SC(F)F)cc1 (configuration not stated) do in these assays?
SW480 rereplic: inconclusive; TDP1 cell CPT: 23µM; BCR signal inh: inactive; IL1B secr inh: inactive; DT40 TDP1 no CPT: 21µM; MCF10A rerep: inconclusive

How did OC[C@@H]1[C@@H](c2ccc(F)cc2)C(c2cccc(Cl)c2)=NN1c1ccccc1 do in these assays?
SW480 rereplic: 0.13µM; TDP1 cell CPT: 21µM; BCR signal inh: inactive; IL1B secr inh: inconclusive; DT40 TDP1 no CPT: 23µM; MCF10A rerep: 0.58µM

How did Cc1ccc(NC(=O)C2CCCN(C(=O)c3ccc(Cl)cc3)C2)cc1C (configuration not stated) do in these assays?
SW480 rereplic: inactive; TDP1 cell CPT: 4.1µM; BCR signal inh: inconclusive; IL1B secr inh: -71; DT40 TDP1 no CPT: 2.9µM; MCF10A rerep: inactive

Results for COc1cccc(CN(C)C(=O)C2CC(=O)N(c3ccc4c(c3)OCCO4)C2)c1 (configuration not stated) ?
SW480 rereplic: inactive; TDP1 cell CPT: inconclusive; BCR signal inh: inactive; IL1B secr inh: inactive; DT40 TDP1 no CPT: inconclusive; MCF10A rerep: inactive

What do the screens show for `C=CCNc1nc(NC2CCN(C)CC2)c2cc(OC)c(OC)cc2n1`?
TDP1 cell CPT: 13µM; DT40 TDP1 no CPT: inconclusive

What do the screens show for `N#CC1=C(SCc2ccccc2)NC(=O)CC1c1cccc(O)c1` (configuration not stated)?
SW480 rereplic: inactive; TDP1 cell CPT: inactive; BCR signal inh: inactive; IL1B secr inh: -54.1; DT40 TDP1 no CPT: inactive; MCF10A rerep: inactive

What do the screens show for `Cc1cc(NC(=O)CSc2nc(C3CC3)nc3sc(C)c(C)c23)no1`?
SW480 rereplic: inactive; TDP1 cell CPT: 8.2µM; BCR signal inh: inconclusive; IL1B secr inh: inactive; DT40 TDP1 no CPT: 8.2µM; MCF10A rerep: inactive

What do the screens show for `O=C(/C=C/Nc1ccccc1)c1ccccc1`?
SW480 rereplic: inactive; TDP1 cell CPT: inactive; BCR signal inh: inconclusive; IL1B secr inh: inactive; DT40 TDP1 no CPT: inactive; MCF10A rerep: inconclusive

How did CCc1cc2c(CN(C)Cc3ccccc3F)cc(=O)oc2cc1O do in these assays?
SW480 rereplic: inconclusive; TDP1 cell CPT: inconclusive; BCR signal inh: inconclusive; IL1B secr inh: inactive; DT40 TDP1 no CPT: 15µM; MCF10A rerep: 18µM

What do the screens show for `CNC(=O)NC(=O)C(OC(=O)Cc1cccc(C(F)(F)F)c1)c1ccccc1` (configuration not stated)?
SW480 rereplic: inconclusive; TDP1 cell CPT: inactive; BCR signal inh: inactive; IL1B secr inh: inactive; DT40 TDP1 no CPT: inactive; MCF10A rerep: inactive

Results for CCCCOCCCNC(=O)C[C@@H]1C[C@@]2(C(=O)OC)CCCCC=C2N(Cc2cccc3ccccc23)C1=O ?
TDP1 cell CPT: inconclusive; IL1B secr inh: -51.3; DT40 TDP1 no CPT: 20.6µM

What do the screens show for `CSc1ccccc1NC(=O)CN(Cc1ccc(Cl)cc1)S(C)(=O)=O`?
SW480 rereplic: inactive; TDP1 cell CPT: inactive; BCR signal inh: inactive; IL1B secr inh: -63; DT40 TDP1 no CPT: inactive; MCF10A rerep: inactive

How did O=C(O)c1ccc(COc2ccc3ccccc3c2/C=C2/NC(=O)N(c3ccccc3)C2=O)cc1 do in these assays?
SW480 rereplic: inconclusive; TDP1 cell CPT: inactive; BCR signal inh: inconclusive; IL1B secr inh: inactive; DT40 TDP1 no CPT: inconclusive; MCF10A rerep: inactive

What do the screens show for `COc1ccc(F)cc1-c1cc(C(=O)NCc2ccc(C(F)(F)F)cc2)[nH]n1`?
TDP1 cell CPT: 23µM; IL1B secr inh: inactive; DT40 TDP1 no CPT: 16µM

How did O=C(Nc1ccc(F)cc1)C(CCc1ccccc1)N1CCN(c2ccncc2)CC1 (configuration not stated) do in these assays?
TDP1 cell CPT: 16.4µM; IL1B secr inh: inactive; DT40 TDP1 no CPT: 23.1µM

Results for COC(=O)Cn1c(N2CCCC2)nc2c1c(=O)n(C)c(=O)n2C ?
SW480 rereplic: inconclusive; TDP1 cell CPT: inactive; BCR signal inh: inactive; IL1B secr inh: inactive; DT40 TDP1 no CPT: inactive; MCF10A rerep: inactive

Results for CCN(CC)CCN(Cc1cc2cc3c(cc2[nH]c1=O)OCCO3)C(=O)NC1CCCCC1 ?
SW480 rereplic: inactive[9.22 µM]; TDP1 cell CPT: inconclusive; BCR signal inh: inactive; IL1B secr inh: inactive; DT40 TDP1 no CPT: inconclusive; MCF10A rerep: inactive

Results for CCc1cccc(CC)c1NC(=O)c1ccc2c(c1)CCN2S(=O)(=O)c1ccccc1 ?
TDP1 cell CPT: inactive; DT40 TDP1 no CPT: inactive

How did COc1cc(C(C)=O)ccc1OCC(=O)Nc1cc(S(=O)(=O)N2CCOCC2)ccc1N1CCCC1 do in these assays?
SW480 rereplic: inactive; TDP1 cell CPT: inconclusive; IL1B secr inh: inactive; DT40 TDP1 no CPT: inconclusive; MCF10A rerep: inconclusive

Results for COc1ccc2oc(-c3ccc(O)cc3)cc(=O)c2c1 ?
TDP1 cell CPT: inconclusive; DT40 TDP1 no CPT: 27µM

What do the screens show for `CCC(C)Sc1ccc(-c2nc3ccc(C)cn3c2NC2CCCCC2)cc1` (configuration not stated)?
SW480 rereplic: inactive[9.22 µM]; TDP1 cell CPT: 7.3µM; BCR signal inh: inactive; IL1B secr inh: inactive; DT40 TDP1 no CPT: 8.2µM; MCF10A rerep: inconclusive

Results for Cc1ccc(-c2nc3ncccn3c2Nc2ccc3c(c2)OCO3)o1 ?
SW480 rereplic: inactive; TDP1 cell CPT: inconclusive; BCR signal inh: inactive; IL1B secr inh: inactive; DT40 TDP1 no CPT: inactive; MCF10A rerep: inactive

How did O=C(NCCc1ccc(Cl)cc1)Nc1ccc(Cl)cc1 do in these assays?
SW480 rereplic: inactive; TDP1 cell CPT: inactive; BCR signal inh: inactive; IL1B secr inh: inactive; DT40 TDP1 no CPT: inconclusive; MCF10A rerep: inactive

Results for O=C(Nc1ccccn1)C1CCN(c2ncnc3c2nc2n3CCCCC2)CC1 ?
SW480 rereplic: inactive; TDP1 cell CPT: 2.31µM; BCR signal inh: inactive; IL1B secr inh: inactive; DT40 TDP1 no CPT: inconclusive; MCF10A rerep: inactive

Results for Cc1ccc(-c2nc3ccccc3o2)cc1NC(=S)NC(=O)/C=C/c1ccco1 ?
SW480 rereplic: 8.2µM; TDP1 cell CPT: 2.9µM; BCR signal inh: inactive; IL1B secr inh: inactive; DT40 TDP1 no CPT: 2.9µM; MCF10A rerep: 7.3µM

Results for COC(=O)C1CCN(Cc2ccc3c(c2)CN(C(=O)c2cc(C)oc2C)CCO3)CC1 ?
TDP1 cell CPT: inactive[9.04 µM]; DT40 TDP1 no CPT: inactive

What do the screens show for `CCOC(=O)NC1(NCc2ccccc2)Oc2ccccc2O1`?
SW480 rereplic: inconclusive; TDP1 cell CPT: inconclusive; BCR signal inh: inactive; IL1B secr inh: inactive; DT40 TDP1 no CPT: 20.6µM; MCF10A rerep: inconclusive

Source: PubChem BioAssay
